Shown is part of a subset that was picked to be rich in hits.
CendR NRP1 mod = modulators of CendR peptide binding to human neuropilin-1; O14786; FAM-RPARPAR peptide binding to NRP-1, fluorescence polarization; inhibition, % at 25 µM; hit rate 0.85% among 360,000;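 active = inhibition or corrected inhibition above about 18%, plus a signal ratio from 0.5 to 1.5, limit read from the data, passing the limit was not always enough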
ARNT-TACC3 inh = disruptors of human ARNT/TACC3 interaction. Q9Y6A5. hit rate 0.66% among 390,000. AlphaScreen His-ARNT PAS-B/GST-TACC3 binding, luminescence; TACC3 fragment carries E629A point mutation. inhibition, % at 9.99 µM;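 active = mean inhibition of replicates at least 50% and at least half of replicates each reaching 50%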;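 note: 0% = complete ARNT plus TACC3 wells and 100% = ARNT alone without TACC3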
ALR H2O2 inh = inhibitors of human sulfhydryl oxidase ALR; P55789; purified ALR, DTT oxidation, H2O2 HRP-luminol luminescence; inhibition, % (concentration not given with the values); hit rate 3.8% among 290,000; AID 485317;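 active = mean replicate inhibition above about 79%, with every replicate also reaching it, limit read from the data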
PDI turbidity = inhibitors of human protein disulfide isomerase; P07237; PDI insulin aggregation turbidity, A650, 90 min; inhibition, % at 10 µM; hit rate 0.052% among 350,000; AID 588391;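 active = mean inhibition across replicates of 30% or more, whatever share of single replicates reach that level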
Target sequence (P07237 whole entry, looked up): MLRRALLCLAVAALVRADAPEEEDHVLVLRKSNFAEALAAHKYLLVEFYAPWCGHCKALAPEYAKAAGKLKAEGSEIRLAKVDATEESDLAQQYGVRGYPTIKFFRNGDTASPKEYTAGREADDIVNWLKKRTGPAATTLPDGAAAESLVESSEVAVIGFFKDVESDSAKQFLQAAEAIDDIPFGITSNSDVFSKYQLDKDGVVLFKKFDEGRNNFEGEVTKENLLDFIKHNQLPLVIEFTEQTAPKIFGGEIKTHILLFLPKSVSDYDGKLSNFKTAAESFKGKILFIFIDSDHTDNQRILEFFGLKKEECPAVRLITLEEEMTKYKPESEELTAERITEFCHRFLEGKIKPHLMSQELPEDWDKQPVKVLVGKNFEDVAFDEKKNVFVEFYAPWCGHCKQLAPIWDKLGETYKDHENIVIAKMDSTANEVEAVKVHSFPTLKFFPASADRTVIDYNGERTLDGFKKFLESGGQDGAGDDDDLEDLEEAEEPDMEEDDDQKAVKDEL
PglD inh = blocks C. jejuni PglD acetyltransferase activity. purified PglD enzyme, DTNB colorimetric CoA detection. inhibition, % at 12.5 µM. hit rate 0.098% among 360,000. AID 602405; in the data active = inhibition above about 16%, passing the limit was not always enough
ERp5 block = ERp5 (human) disulfide isomerase inhibition; Q15084; ERp5 insulin aggregation, absorbance 650 nm, 90 min; inhibition, % at 9.99 µM; hit rate 0.05% among 350,000;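 active = mean replicate inhibition above about 25%, with every replicate also reaching it, limit read from the data, passing the limit was not always enough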
Active calls of the source: *; · = not tested or not shown.

SMILES	CendR NRP1 mod	ARNT-TACC3 inh	ALR H2O2 inh	PDI turbidity	PglD inh	ERp5 block
CC(=O)N1[C@@H](CO)[C@@H](c2ccccc2)C12CN(S(=O)(=O)c1ccccc1)C2	·	·	·	·	·	0.1
CC=Cc1ccc2n(c1=O)C[C@@H]1[C@@H](CO)[C@H](C(=O)NCCC)[C@H]2N1C(=O)c1ccccc1F (mixture of isomers)	·	0.9	·	·	0.8	-4.3
CCNC(=O)C[C@@H]1C=C[C@@H](NC(=O)C2CC2)[C@H](CO)O1	·	-10.3	·	·	-0.5	1.8
O=C(C[C@H]1CC[C@@H]2[C@H](COC[C@@H](O)CN2C(=O)Nc2ccc(F)cc2)O1)NCCc1ccccc1	·	-5.1	·	·	-2.6	-2.0
O=C(Nc1ccccc1)c1ccccc1NC(=O)[C@H]1CCCC[C@H]1C(=O)O	4.4	-19.0	5.4	5.7	8.2	0.2
O=C(C[C@H]1C[C@H]2c3cc(NC(=O)CC4CC4)ccc3O[C@H]2[C@@H](CO)O1)NCc1ccc2c(c1)OCO2	·	·	·	·	0.8	1.9
O=C(Cc1ccncc1)NCC[C@@H]1CC[C@@H](NC(=O)C2CCC2)[C@H](CO)O1	·	6.1	·	·	10.3	-2.4
CCC(C)NC(=O)CS(=O)Cc1nc(-c2ccccc2C)oc1C (stereo unspecified)	-1.6	-1.8	98.3*	·	-4.2	-4.8
C[C@H](CO)N1C[C@H](C)[C@@H](CN(C)C(=O)c2ccccc2)OCCCC[C@H](C)Oc2ccc(NC(=O)NC3CCCCC3)cc2C1=O	·	-6.0	·	·	0.1	-1.1
CCN1CCCC1CNC(=O)CSCc1nc(-c2ccccc2C)oc1C (stereo unspecified)	-17.2	-0.1	99.7*	3.3	·	·
O=C(CN1CCN(c2ccc(O)cc2)CC1)Nc1ccc(S(=O)(=O)N2CCCC2)cc1	-5.0	3.2	88.0*	-0.3	-0.7	6.0
O=C(NCc1cc(C(F)(F)F)cc(C(F)(F)F)c1)C1CC(c2ccccc2F)=NO1 (stereo unspecified)	27.7*	-9.0	·	-2.0	3.8	-2.2
Cc1ccc(S(=O)(=O)Nc2nc(C)c(NC(=O)OCCCl)s2)cc1	-4.4	2.3	98.3*	-0.7	·	·
Cc1c(C(=O)NNc2c(Cl)cccc2Cl)n(C)oc1=O	-4.7	2.6	97.8*	-0.1	·	-11.2
COc1ccc(C(=O)N2C[C@@H]3[C@H](c4ccccc42)[C@@H](CO)N3C(=O)c2ccc(F)cc2)cc1	·	-2.8	·	·	-4.1	1.8
COc1ccc(NC2CCCN(C(=O)c3ccc(C)c(N4CCNC4=O)c3)C2)cc1 (stereo unspecified)	16.9	-2.7	97.9*	0.4	1.9	3.6
Cc1cc(=O)[nH]c(N/N=C/c2ccc(Br)s2)n1	4.4	60.9*	7.5	1.6	-1.5	-6.9
CC1CCN(CCCNC(=O)CN2C(=O)CSc3ccc(S(=O)(=O)N4CCOCC4)cc32)CC1	8.8	-3.7	2.9	-0.7	0.9	-1.1
CCOc1ccc(CCNC(=O)CS(=O)Cc2nc(-c3ccccc3C)oc2C)cc1OCC (stereo unspecified)	2.2	-5.4	98.7*	-7.5	-2.1	-2.2
O=C(NCc1ccccc1)C(c1cccnc1)N(C(=O)c1ccccn1)c1ccccc1F (stereo unspecified)	26.2*	-5.8	·	-8.7	7.7	3.0
COCC(=O)N1C[C@H](C)[C@@H](OC)CN(C)C(=O)c2cc(NC(=O)NC(C)C)ccc2OC[C@H]1C	·	-3.4	·	·	2.7	5.5
C/C(=N\NC(=O)c1nnn(-c2nonc2N)c1CN(C)c1ccccc1)c1ccc(O)cc1	-1.7	6.1	59.6	10.5	-0.9	-12.1
C/C=C/c1ccc([C@@H]2[C@H](CO)N(C(=O)CN(C)C)C23CN(C(=O)C2CCCC2)C3)cc1	·	·	·	·	·	-2.8
CCOc1ccccc1N1CCN(Cc2ccco2)CC1	-2.8	-12.3	32.9	9.5	-3.0	1.7
CC(=O)OCCCNc1cc(Sc2nc3ccccc3s2)c2nonc2c1[N+](=O)[O-]	-1.2	24.2	-26.0	16.5	-2.1	·
SMILES	CendR NRP1 mod	ARNT-TACC3 inh	ALR H2O2 inh	PDI turbidity	PglD inh	ERp5 block
COc1ccc(NC(=S)NC2CC3CCC(C2)N3Cc2ccco2)cc1 (stereo unspecified)	20.8*	6.8	3.7	0.3	·	-5.7
COc1cc(/C=C(\C#N)C(=O)c2c[nH]c3ccccc23)cc(OC)c1O	134.7	-1.5	99.4*	1.9	-3.7	-6.6
CC(C(=O)NC1=NCCS1)(C(F)(F)F)C(F)(F)F	0.4	-2.1	-2.4	-8.6	-2.7	·
C[C@@H]1CCCCO[C@@H](CN(C)S(C)(=O)=O)[C@@H](C)CN([C@H](C)CO)C(=O)c2cc(NS(=O)(=O)c3cccs3)ccc2O1	·	-5.1	·	·	3.5	5.9
Cc1ccc2nc(C)c(C(=O)N/N=C/c3cccc([N+](=O)[O-])c3)cc2c1	-4.2	-1.6	8.6	-2.7	·	·
O=C1CCN(CCc2ccccc2)CCN1CCSc1ccc(Br)cc1	23.3*	-8.4	·	0.5	3.7	0.5
COc1c(O)c(=O)n2c3ccccc3c3ccnc1c32	13.9	21.3	97.7*	·	-2.6	-1.1
O=[N+]([O-])/C(C(Cl)=C(Cl)Cl)=C(/Sc1ccccc1)N1CCCCC1	-0.5	11.0	92.2*	8.0	·	2.7
COC(=O)c1ccc(CNC(=O)CSc2nc3ccccc3[nH]2)cc1	2.8	-1.9	41.0	-6.8	-1.9	0.8
CCc1ccc(OC(=O)CN2C(=O)c3ccccc3C2=O)cc1	25.9*	-4.7	6.8	-2.0	-0.9	-2.6
COc1ccccc1C(=O)NC(=O)CSc1nnc(C)s1	-3.7	-5.2	14.2	-8.0	-3.2	1.1
NC(=O)C(=O)NN=C1CCC(c2ccccc2)CC1 (stereo unspecified)	-10.4	-0.7	-5.3	3.5	-3.7	·
c1ccc(NCC2OCc3ccccc3CO2)cc1	-2.4	-7.4	97.7*	-2.5	·	·
C#CCN([C@H](/C=C/C1CC1)[C@@H](O)Cc1ccccc1)[C@@H]1C(=O)N2[C@@H]1SC(C)(C)[C@@H]2C(=O)OC	·	·	·	·	·	1.2
CCCOC(=O)C1=C(C)NC2=C(C(=O)CCC2)C1c1ccc(N(C)C)cc1 (stereo unspecified)	0.9	0.7	90.7*	4.3	·	·
O=C(Nc1ccc(Cl)cc1)Nc1nc(-c2ccccc2O)cs1	-0.9	-4.7	-12.4	-5.2	-2.8	6.5
CCn1c(Cc2ccccc2)nnc1SCC(=O)Nc1ccc2c(c1)OCO2	-2.1	1.3	58.6	-2.9	-1.7	·
COc1cccc(-c2ccc3c(c2)[C@H]2[C@H](CCN2Cc2ccccc2OC)[C@H](CO)N3)c1	·	23.7	·	·	-1.3	5.1
C=CCOc1ccc(C(c2c(O)nc(SC)[nH]c2=O)c2c(O)nc(SC)[nH]c2=O)cc1	-1.4	-14.9	90.4*	-1.7	13.0	1.9
COc1ccc(NC2CCCN(C(=O)CN3CCOC3=O)C2)cc1OC (stereo unspecified)	8.0	-0.1	99.5*	4.7	-2.2	-0.3
COc1ccc(-c2ccc([C@@H]3[C@H]4CN(Cc5ccc(F)cc5)CC(=O)N4[C@H]3CO)cc2)cc1	·	·	·	·	·	-3.2
C[C@H](CO)N1C[C@H](C)[C@H](CN(C)C(=O)Nc2ccccc2)OCCCC[C@H](C)Oc2ccc(NC(=O)c3ccncc3)cc2C1=O	·	2.6	·	·	-1.4	1.6
